Measurements reported in the supplement of paper PMC10981050.
Where a name gives a salt, the structure may show the parent alone.

Tested on: MOLM14
Experiment: cell viability relative to vehicle control; higher = less cytotoxic
Conditions: 10 µM; SRSF2 genotype: SRSF2 wt/wt
How it was run: (§1)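 CRISPR-edited mutant clones and isogenic wild-type clones from four leukaemia lines were screened against Selleck bioactive, kinase and epigenetic probe libraries, with identity-inconsistent compounds excluded. Each compound was acoustically dispensed at a single 10 µM dose into 384-well plates holding 2000 cells in 50 µL medium per well. After 48 h the supernatant was removed and CellTiter-Glo luminescence was read. Viability was expressed as percent of the on-plate vehicle control and analysed in Genedata Screener.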

Row | Structure (SMILES) | cell viability
1 | Oc1ccc(Nc2nc(-c3ccc(Cl)cc3)cs2)cc1 | 39.6%
2 | CCC1=C[C@@H]2CN(C1)Cc1c([nH]c3ccccc13)[C@@](C(=O)OC)(c1cc3c(cc1OC)N(C)[C@H]1[C@@](O)(C(=O)OC)[C@H](OC(C)=O)[C@]4(CC)C=CCN5CC[C@]31[C@@H]54)C2 [Vinorelbine Tartrate] | 0.99%
3 | COc1cc(O)c(C(=O)c2ccccc2)cc1S(=O)(=O)O [Sulisobenzone] | 101%

Tested on: OCI-AML2
Experiment: as above
Conditions: 10 µM; SRSF2 genotype: P95H/wt
How it was run: as §1

Row | Structure (SMILES) | cell viability
4 | CCN(Cc1ccncc1)C(=O)C(CO)c1ccccc1 (configuration not stated) [Tropicamide] | 109%
5 | CN(C)C1CCN(C(=O)c2ccc(NC(=O)Nc3ccc(-c4nc(N5CCOCC5)nc(N5CCOCC5)n4)cc3)cc2)CC1 | 10.5%
6 | COc1cc2nc(N3CCN(C(=O)c4ccco4)CC3)nc(N)c2cc1OC [Prazosin HCl] | 102%
7 | O=C(c1cccc(Br)c1)N1CCC(N2CCCC2)CC1 | 87.9%
8 | CC(=O)Oc1ccc2c(c1)Oc1cc(OC(C)=O)ccc1C21OC(=O)c2cc(C(=O)ON3C(=O)CCC3=O)ccc21.CC(=O)Oc1ccc2c(c1)Oc1cc(OC(C)=O)ccc1C21OC(=O)c2ccc(C(=O)ON3C(=O)CCC3=O)cc21 | 75.5%
9 | CC1(C)S[C@@H]2[C@H](NC(=O)Cc3ccccc3)C(=O)N2[C@H]1C(=O)O [Penicillin G Sodium] | 91.9%
10 | CCOc1cc2ncc(C#N)c(Nc3ccc(F)c(Cl)c3)c2cc1NC(=O)/C=C/CN(C)C [Pelitinib (EKB-569)] | 0.33%
11 | CC(C)=CCC[C@](C)(O[C@@H]1O[C@H](CO)[C@@H](O)[C@H](O)[C@H]1O)[C@H]1CC[C@]2(C)[C@@H]1[C@H](O)C[C@@H]1[C@@]3(C)CC[C@H](O)C(C)(C)[C@@H]3[C@@H](O[C@@H]3O[C@H](CO)[C@@H](O)[C@H](O)[C@H]3O[C@@H]3O[C@@H](C)[C@H](O)[C@@H](O)[C@H]3O)C[C@]12C [Ginsenoside Re] | 97.4%
12 | C[C@H](CCC(=O)O)[C@H]1CC[C@H]2[C@@H]3[C@@H](O)C[C@@H]4C[C@H](O)CC[C@]4(C)[C@H]3CC[C@]12C [Ursodiol (Actigal Urso)] | 98.1%
13 | CCCCOc1nc(N)c2c(n1)N(Cc1cccc(CN3CCCC3)c1)CC(=O)N2 | 97.4%
14 | CCOC(=O)[C@H](CCc1ccccc1)N[C@@H](C)C(=O)N1Cc2cc(OC)c(OC)cc2C[C@H]1C(=O)O [Moexipril HCl] | 104%
15 | CS(=O)(=O)c1ccc(C2=C(c3ccccc3)C(=O)OC2)cc1 [Rofecoxib (Vioxx)] | 87.8%
16 | CN(CCOc1ccc(CC2SC(=O)NC2=O)cc1)c1ccccn1 (configuration not stated) [Rosiglitazone HCl] | 102%
17 | Cc1cc(NC(=O)Nc2ccc(N(C)C)cc2)c2cc(F)cc(F)c2n1 | 83.8%
18 | CCN(CCCc1ccccc1)CCCc1ccccc1 [Alverine Citrate] | 87.6%
19 | COc1ccc(C2CC(=O)c3c(O)cc(OC4OC(COC5OC(C)C(O)C(O)C5O)C(O)C(O)C4O)cc3O2)cc1OC (configuration not stated) [Methyl-Hesperidin] | 107%
20 | CNC(=O)CN1CCC(Oc2cc3c(Nc4cccc(Cl)c4F)ncnc3cc2OC)CC1 | 73.8%
21 | CC1OC(OC2C(CO)OC(OCC3OC(OC(=O)C45CCC(C)(C)CC4C4=CCC6C7(C)CCC(OC8OCC(O)C(O)C8O)C(C)(CO)C7CCC6(C)C4(C)CC5)C(O)C(O)C3O)C(O)C2O)C(O)C(O)C1O (configuration not stated) [Hederacoside D] | 97%
22 | C=C[C@@H]1C[C@]1(NC(=O)[C@@H]1C[C@@H](Oc2ncc(OC)c3ccc(Cl)cc23)CN1C(=O)[C@@H](NC(=O)OC(C)(C)C)C(C)(C)C)C(=O)NS(=O)(=O)C1CC1 [Asunaprevir] | 108%
23 | C=C(Cc1ccccc1Cl)C(=O)OCC | 106%

Row | Structure (SMILES) | cell viability
24 | O=C(O)C1=C(CSc2nnnn2CS(=O)(=O)O)CS[C@@H]2[C@H](NC(=O)[C@H](O)c3ccccc3)C(=O)N12 [Cefonicid sodium] | 103%
25 | Fc1ccc(Cl)cc1-c1nc(Nc2ccncc2)c2nccnc2n1 | 104%
26 | Cc1cccc(Nc2nc(-c3ccncc3)cs2)c1 | 64.3%
27 | COc1cc([C@H]2OC[C@H]3[C@@H]2CO[C@@H]3c2ccc(O[C@@H]3O[C@H](CO)[C@@H](O)[C@H](O)[C@H]3O)c(OC)c2)ccc1O[C@@H]1O[C@H](CO)[C@@H](O)[C@H](O)[C@H]1O [Pinoresinol diglucoside] | 104%
28 | C1=Cc2ccccc2Nc2ccccc21 [Iminostilbene] | 106%
29 | O=C(O)CSc1nnc(Br)n1-c1ccc(C2CC2)c2ccccc12 [Lesinurad] | 96.9%
30 | CCCCN(Cc1ccc(C(=O)NO)cc1)C(=O)Nc1ccccc1 [Nexturastat A] | 3.08%
31 | CC(C)c1cc2c(N3CCN(C4=NCC(C)(C)S4)CC3)ncnc2s1 [MI-3 (Menin-MLL Inhibitor)] | 40.6%
32 | Clc1ccc(CSC(Cn2ccnc2)c2ccc(Cl)cc2Cl)cc1 (configuration not stated) [Sulconazole Nitrate] | 40%
33 | CC1=CC(=O)CC(C)(C)C1=O [Ketoisophorone] | 96.1%
34 | CN1CCc2c(c3ccccc3n2Cc2ccc(C(=O)NO)cc2)C1 [Tubastatin A hydrochloride] | 51.1%
35 | CCC[C@@H]1C[C@@H](C(=O)N[C@@H]([C@H]2O[C@H](SC)[C@H](O)[C@@H](O)[C@H]2O)[C@@H](C)O)N(C)C1 [Lincomycin hydrochloride (Lincocin)] | 79.5%
36 | COc1cc2c(cc1OC)-c1cc3ccc(OC)c(OC)c3c[n+]1CC2 [Palmatine chloride] | 81.9%
37 | COc1ccc(C(=O)CC2(O)C(=O)Nc3c(Cl)ccc(Cl)c32)cc1 (configuration not stated) | 4.82%
38 | CCNC(=O)Nc1ccc(-c2nc(N3CCOC[C@@H]3C)c3c(n2)C(C)(C)S(=O)(=O)C3)cc1 | 29.6%
39 | C=C[C@]1(C)C[C@@H](OC(=O)CSCCN(CC)CC)[C@]2(C)[C@H](C)CC[C@]3(CCC(=O)[C@H]32)[C@@H](C)[C@@H]1O [Tiamulin] | 86.1%
40 | Oc1ccc(Nc2nc(-c3ccc(Cl)cc3)cs2)cc1 | 42.1%
41 | CCC1=C[C@@H]2CN(C1)Cc1c([nH]c3ccccc13)[C@@](C(=O)OC)(c1cc3c(cc1OC)N(C)[C@H]1[C@@](O)(C(=O)OC)[C@H](OC(C)=O)[C@]4(CC)C=CCN5CC[C@]31[C@@H]54)C2 [Vinorelbine Tartrate] | 1.63%
42 | COc1cc(O)c(C(=O)c2ccccc2)cc1S(=O)(=O)O [Sulisobenzone] | 88.7%
